Among the data in ChEMBL document CHEMBL1157539, “Thousands of chemical starting points for antimalarial lead identification” (Nature, 2010) are Inhibition values, retold here.

Each structure is given as a SMILES string. “And” between values parts separate entries of the source, which are not always exact repeats. Equal entries are not always repeated.

For the test, the system named is HepG2. Nature of the test: GSK_TCMDC: Percent inhibition of human HepG2 cell line. Test compounds present at 10uM. The format is functional.
For orientation: Inhibition means the relative decrease from the control value, in per cent. With `O=C(/C=C/c1ccc(Cl)c(Cl)c1)NC1CCC(CN2CCC(c3c[nH]c4ccccc34)CC2)CC1` (stereo not drawn), the Inhibition is given as 27%.
Regarding `C=CCOc1ccccc1CNCC(O)c1cccc(C(F)(F)F)c1` (stereo not drawn), the Inhibition stood at 10%.
For `Oc1ccccc1CN1CCC(CCOC(c2ccccc2)c2ccc(Cl)cc2)CC1` (stereo not drawn), the Inhibition amounted to 19%.
`CC(=O)Nc1ccc(OCCN(CC(C)(C)C)c2ccc(C#N)c(C(F)(F)F)c2)c(Cl)c1` came in with an Inhibition of 0%.
In the case of `CC[C@H]1C[N+]2([O-])CC[C@@H]1C[C@H]2[C@H](O)c1cc(-c2ccccc2)nc2ccc(OC)cc12`, the Inhibition is listed as 0%.
`O=C(Nc1ccc(CN2CCC(c3c[nH]c4ccc(O)cc34)CC2)cc1)c1ccc(-c2ccccc2)cc1`: the Inhibition is 33%.
For `Cc1ccc(CC(C)NCC(O)c2cccc(C(F)(F)F)c2)c(C)c1.Cl` (stereo not drawn), the Inhibition is recorded as 3%.
With `CCCc1cc(O)c2c3c(c(=O)oc2c1)CN(C)CC3`, the Inhibition was determined as 12%.
To `CC[C@H]1CN2CC[C@@H]1C[C@H]2[C@H](O)c1cc(-c2ccc(Cl)c(Cl)c2)nc2ccc(O)cc12` belongs 0%; to `CCCCCc1cc(O)c2c(c1)OC(C)(C)CC2C1=CCN(Cc2cccnc2)CC1.Cl.O` (stereo not drawn), 15%.
To `CN1CC=C(c2c[nH]c3ccc(OCc4ccccc4)cc23)CC1` belongs 0%; to `CC[C@H]1CN2CC[C@H]1C[C@H]2[C@H](O)c1cc(-c2ccccc2F)nc2ccc(OC)cc12.Cl`, 13%; to `Cc1[nH]c2cc(F)ccc2c1C1=CCN(CCCCC2(C)C(=O)Nc3c(F)cccc32)CC1` (stereo not drawn), 15%.
`CC[C@H]1CN2CC[C@H]1C[C@H]2[C@H](OC(=O)c1ccccc1)c1cc(C#N)nc2ccc(OC)cc12` yielded an Inhibition of 19%.
`Br.CCOC(=O)c1ccc(CC(C)NCC(O)c2cccc(C(F)(F)F)c2)cc1` (stereo not drawn): the Inhibition is on record as 5%.
For `C/C=C1\CN2CC[C@H]1C[C@@H]2[C@@H](O)c1ccnc2ccc(O)cc12`, the Inhibition was determined as 0%.
To `COc1ccc(CC(C)NCC(O)c2cccc(C(F)(F)F)c2)cc1` (stereo not drawn) belongs 0%; to `Cc1[nH]c2ccccc2c1C1=CCN(CC2CC2C(=O)c2ccccc2)CC1` (stereo not drawn), 18%.
`COc1cc2nc(N(C)C3CCN(Cc4ccccc4)CC3)nc(N)c2cc1OC`: the Inhibition is 19%.
The compound `CNC(=O)c1ccc2[nH]cc(C3CCN(CC4CCC(NC(=O)/C=C/c5ccc(Cl)c(Cl)c5)CC4)CC3)c2c1` (stereo not drawn) gave an Inhibition of 0%.
`Cc1cc2cc(CNCCc3ccccc3Br)ccc2nc1N.Cl` yielded an Inhibition of 31%.
As for `c1ccc(C(OCCC2CCN(Cc3cccc4cccnc34)CC2)c2ccccc2)cc1`, the Inhibition stood at 9%.
Then `C=C[C@H]1CN2CC[C@H]1C[C@H]2[C@H](OS(=O)(=O)O)c1ccnc2ccccc12`, with 8%.
Then `CC1(CCCCN2CC=C(c3c[nH]c4ccccc34)CC2)C(=O)Nc2ccccc21` (stereo not drawn), with 3%; and `Cc1cccc(C(=O)Nc2ccnc(N(C)C3CCN(CC(C)C)CC3)c2)c1.O=C(O)C(F)(F)F`, with 10%; and `Cc1ccc2c(C3=CCN(CCCCC4(C)C(=O)Nc5ccccc54)CC3)c(C)[nH]c2c1` (stereo not drawn), with 9%.
Then `Cl.c1ccc2c(NCCCCCCCCCNc3c4ccccc4nc4ccccc34)c3ccccc3nc2c1`, with 99%.
Turning to `COC(=O)c1ccc(CC(C)NCC(O)c2cccc(C(F)(F)F)c2)cc1` (stereo not drawn), the Inhibition is on record as 0%.
Consider `Cc1ccc(/C=C/C(=O)NC2CCC(CN3CCC(c4c[nH]c5ccccc45)CC3)CC2)cc1` (stereo not drawn), for which the Inhibition is 32% and 41%.
For the compound `CNCC(O)c1cc(Cl)c(Cl)cc1C.Cl` (stereo not drawn), the Inhibition came out at 0%.
The compound `COCCNCc1cccc(-c2ccc(CN(C(=O)Nc3ccccc3)C3CCN(Cc4ccccc4)CC3)cc2)c1.O=C(O)C(F)(F)F` gave an Inhibition of 25%.
Then `CC(=O)Nc1ccc(CN2CCC(N(C)c3cc(NC(=O)c4cccs4)ccn3)CC2)cc1.O=C(O)C(F)(F)F`, with 0%; and `CC[C@H]1CN2CC[C@@H]1C[C@@H]2[C@@H](O)c1cc(-c2ccc(F)cc2)nc2ccc(OC)cc12.Cl`, with 18%.
As to `COCCNCc1cccc(-c2ccc(CN(C(=O)NC3CCCCC3)C3CCN(Cc4ccccc4)CC3)cc2)c1.O=C(O)C(F)(F)F`, the Inhibition is 32%.
In turn, `CC1(C)CCCN(C(=O)Cc2ccc3c(c2)CCCC3)C1CN1CC=CC1.Cl` (stereo not drawn) gave an Inhibition of 0%.
In turn, `CC[C@H]1CN2CC[C@H]1C[C@@H]2[C@@H](O)c1ccnc2ccc(OC)cc12.Cl` displayed an Inhibition of 0%.
Take `CC[C@H]1CN2CC[C@H]1C[C@H]2[C@H](O)c1cc(/C=C/c2ccc(F)cc2)nc2ccc(OC)cc12.Cl`: the Inhibition worked out at 55%.
`Cc1cccc2[nH]cc(C3CCN(CC4CCC(NC(=O)/C=C/c5ccc(Cl)c(Cl)c5)CC4)CC3)c12.Cl` (stereo not drawn) returned an Inhibition of 88%.
